The values below come from PubChem BioAssay (NCI).

Compounds without any hit were thinned out: in the full panel of roughly 83,000, 20% have a hit.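 Cells were grown in 96-well plates and exposed to the test compound at a single concentration for 48 hours; results are reported as percent growth, with values below 10 considered active.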 Unmarked numbers belong to inactive results. Active and inactive are the calls of the source.

Test in all cases: NCI-60 one-dose screen, 48 h (100 = growth as untreated, 0 = no growth, -100 = all killed)
Common to all, as to conditions: 10 µM unless noted

In assay [1] the test system is NCI-H23 lung.
Assay [2] deals with NCI-H322M lung.
For assay [3], the system named is HOP-62 NSCLC.
The subject of assay [4] is NCI-H460 lung.
Assay [5] concerns HOP-92 NSCLC.
The subject of assay [6] is NCI-H522 lung.
Assay [7] relates to A549/ATCC NSCLC.
Assay [8] deals with 786-0 renal.
Assay [9] concerns COLO 205 colon.
For assay [10], the system named is DU-145 prostate.
For assay [11], the system named is K-562 leukemia.
In assay [12] the test system is MALME-3M melanoma.
Assay [13] relates to MDA-MB-231 breast.
Assay [14] has as its system RXF 393 renal.
Assay [15] deals with SF-268 CNS.
The test system of assay [16] is SF-295 CNS.
Assay [17] concerns SF-539 CNS.
Assay [18] relates to UACC-257 melanoma.
Assay [19] relates to M14 melanoma.
Assay [20] has as its system HCT-15 colon.

Turning to `Fc1cccc(COc2ccc(Nc3ncnc4onc(-c5ccccc5)c34)cc2)c1`, the growth in [1] is 18.1%; in [2], 23.1%; in assay [3], 33.4%; in assay [4], 2.61% (active); in [5], 46.3%; in assay [6], 5.66% (active). In addition, the growth in [7] is 19.9%; in [8] it was 8.18% (active); in [9] it was 8.73% (active); in [10] it was -29.8% (active); in assay [11] it was 12.1%; in assay [12], 41%. The growth in assay [13] was 13.8%; in assay [14] it was -26.6% (active); in assay [15], 29.2%; in assay [16], 2.77% (active); in [17], -42.4% (active); in assay [18], 54.8%. The growth in assay [19] is -23% (active); in assay [20], 20.2%.
Regarding `FC(F)(F)c1cccc(Nc2nc3ccccc3nc2Nc2cccc(C(F)(F)F)c2)c1`, the growth is 39.7% in [1]; -28% (active) in assay [2]; 2.35% (active) in [3]; -59.4% (active) in [4]; 6.66% (active) in assay [5]; -57.1% (active) in assay [6]. Besides, the growth is 3.08% (active) in assay [7]; -75.3% (active) in assay [8]; -87.2% (active) in assay [9]; -1.33% (active) in [10]; -19.6% (active) in [11]; -81.6% (active) in assay [12]. Moreover, the growth was -56.3% (active) in assay [13]; -89.6% (active) in assay [14]; -9.63% (active) in assay [15]; -78.9% (active) in assay [16]; -78.7% (active) in assay [17]; -75.1% (active) in assay [18]. Moreover, the growth in assay [19] was -69.9% (active); in assay [20], 2.32% (active).
With `O=c1oc2ccc(-c3ccc(F)cc3F)cc2c(=O)n1-c1cccc(C(F)(F)F)c1`, the growth was 1.75% (active) in assay [1]; 4.41% (active) in assay [2]; 3.5% (active) in [3]; 4.14% (active) in assay [4]; -26.6% (active) in assay [5]; -10.7% (active) in assay [6]. Moreover, the growth in assay [7] was 7.26% (active); in assay [8] it was 0.874% (active); in assay [9], 17.9%; in [10] it was 20.1%; in [11], 10.9%; in assay [12] it was -24% (active). For the same compound, the growth in assay [13] was -16% (active); in assay [14], -8.07% (active); in [15], 12.7%; in [16], -0.824% (active); in [17] it was 9.91% (active); in [18], -14.2% (active). In addition, the growth in assay [19] is 18.3%; in assay [20], 13%.
With `O=C1c2cc(I)ccc2Oc2cc([N+](=O)[O-])ccc2N1c1ccc(Cl)cc1F`, the growth in assay [1] was 87.7%; in assay [2], 93.4%; in assay [3] it was 89.9%; in assay [4], 90.4%; in [5], 88.3%; in assay [6], 65.7%. Further, the growth was 78.2% in assay [7]; 98% in [8]; 106% in assay [9]; 97.9% in [10]; 49.4% in [11]; 84.9% in assay [12]. Besides, the growth was 78.4% in [13]; 99% in assay [14]; 79.1% in assay [15]; 92% in assay [16]; 92.8% in assay [17]; 94.1% in assay [18]. Moreover, the growth in assay [19] was 97.7%; in assay [20], 57.4%.
With `CCOC(=O)c1sc(-c2ccc(OS(=O)(=O)C[C@]34CCC(CC3=O)C4(C)C)c(C=O)c2)nc1C`, the growth is 28.5% in [1]; 50.4% in assay [2]; 8.26% (active) in assay [3]; -1.32% (active) in assay [4]; 38.4% in [5]; 1.5% (active) in assay [6]. Also, the growth in assay [7] was 15.4%; in [8] it was 27.4%; in assay [9] it was -34.9% (active); in [10], 21.3%; in [11] it was 7.5% (active); in assay [12], 38.1%. Further, the growth is 19.7% in assay [13]; 52.9% in [14]; 15% in [15]; 26.2% in [16]; 43.2% in assay [17]; 4.31% (active) in assay [18]. Further, the growth in assay [19] is 3.97% (active); in [20], 5.75% (active).
Regarding `COc1cc(C(=O)Nc2ccc(-c3nc4ccccc4[nH]3)cc2)cc(OC)c1OC`, the growth in assay [1] was 72.6%; in assay [2] it was 94.5%; in assay [3] it was 42.5%; in assay [4] it was 22.6%; in [5] it was 56.4%; in assay [6], 25%. In addition, the growth in [7] was 45.8%; in assay [8], 73.4%; in assay [9], 44.6%; in assay [10], 87.9%; in assay [11], 15.2%; in assay [12], 81.3%. Besides, the growth in [13] is 61.4%; in assay [14], 28%; in assay [15], 55.4%; in assay [16] it was 9.85% (active); in [17], 34.7%; in [18], 78.1%. Further, in [19], the growth was 43.5%.
On to `NC(=O)CSc1nc(-c2ccc(F)cc2)cc(-c2ccco2)n1`, for which the growth in assay [1] was 98.7%; in assay [2] it was 99.9%; in assay [3] it was 108%; in assay [4], 110%; in [5] it was 101%; in assay [6], 94.5%. Further, the growth was 104% in [7]; 105% in assay [8]; 111% in [9]; 111% in assay [10]; 103% in [11]; 110% in assay [12]. For the same compound, the growth in [13] is 98.3%; in [14] it was 118%; in assay [15], 104%; in assay [16] it was 102%; in [17], 110%; in [18] it was 109%. Also, the growth in assay [19] is 98%; in [20], 107%.
On to `COC(=O)c1cc2c(n1Cc1ccccc1)-c1oncc1CCC2`, for which the growth is 81.5% in assay [1]; 114% in assay [2]; 72.9% in assay [3]; 94.7% in assay [4]; 75.3% in assay [5]; 39.1% in assay [6]. In addition, the growth was 49.3% in assay [7]; 92.3% in [8]; 55% in assay [9]; 102% in assay [10]; 17.8% in assay [11]; 49.5% in assay [12]. Also, the growth in [13] was 64.2%; in assay [14], 73.7%; in assay [15] it was 86.8%; in assay [16], 74.7%; in assay [17] it was 69.1%; in assay [18] it was 76.2%. The figures for the growth in assay [19] and in assay [20] were 57.5% and 40.9%, respectively.
